# The list is not random: actives were taken first. Their share in the collection is about 3.9%.
# HT1080-NT tox: kills 2HG-producing HT-1080-NT fibrosarcoma cells. AID 686970. hit rate 1.6% among 360,000. Potency, µM (doses to about 46.1 µM), for inactives: at the highest dose activity, negative = less viability, usual class: cytotoxic. HT-1080-NT fibrosarcoma viability, CellTiter-Glo ATP luminescence, 48 h;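 also: NT is the 2HG producing partner of a matched IDH1 knockdown line; 0% = DMSO-treated cells and -100% = media-only wells without cells; nearly all actives have a fitted effect of over 55% in size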
#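 Fibrosarcoma NT cells, 750 per well in 5% FBS RPMI, were exposed to compound for 48 hours. Viability: CellTiter-Glo luminescence.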
# TGFb SMAD3 inh: TGF-b pathway inhibition; HepG2 CAGA-GFP TGF-b/SMAD3 reporter, GFP fluorescence, 18 h; TGF-beta stimulated, 500 pg/mL final; Potency, µM (titrated, usually from 46.1 µM), for inactives: at the highest dose activity, negative = inhibition, hits mostly inhibitors; hit rate 1.2% among 410,000; also: % is scaled to controls: 0 for no effect and ±100 for the full control effect; nearly all actives have a fitted effect of over 65% in size
#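 Using HEPG2 CAGA-GFP reporter cells at 1000 cells/well, we pinned test compounds, stimulated with recombinant TGF-beta (500 pg/mL final) and measured total well GFP after 18 h.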
# HT1080 IDH1KD tx: toxicity to HT-1080 IDH1 knockdown cells (counter line); HT-1080 IDH1 knockdown viability, ATP luminescence, 48 h; Potency, µM (titrated, usually from 46.1 µM), without a hit: top-dose activity, negative = toxicity, most hits filed as cytotoxic; hit rate 2% among 360,000;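 also: 0% = DMSO wells and -100% = cell-free medium wells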
#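 Using the IDH1-knockdown HT-1080 line run in the same batch and compound series as the NT line, viability after 48 h at 37 °C was determined by CellTiter-Glo luminescence and expressed as % activity.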
# HepG2 tox-1: counter-screen for TGF-b inhibitors: cytotoxicity in HepG2 cells; HepG2 CAGA-GFP viability, ATP luminescence, 18 h; Potency, µM (top dose mostly 46.1 µM), without a hit: at the highest dose activity change, negative = cytotoxicity, hits mostly cytotoxic; hit rate 0.76% among 410,000
#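 HepG2 CAGA-GFP cells (1000/well, DMEM with 1% FBS) received compound, then TGF-beta at 500 pg/mL final, and were incubated 18 hours at 37 degrees C. Viability was read by CellTiter-Glo luminescence. Media-only wells were set as complete cell-killing and DMSO as no toxicity.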
# ATXN2 expr inh: inhibitors of ATXN2 expression; HEK-293 ATXN2-luciferase reporter, luminescence, 24 h; hit rate 0.72% among 360,000; Potency, µM (titrated, usually from 57 µM), without a hit: top-dose activity change, negative = inhibition, hits mostly inhibitors; also: % is scaled to controls: 0 for no effect and ±100 for the full control effect; nearly all actives have a fitted effect of over 55% in size
#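 ATXN2-luciferase reporter cells (luciferase flanked by upstream and downstream ATXN2 gene portions) were treated 24 h at 37 °C with compounds at up to 57 uM. SteadyGlo luminescence gave expression; GF-AFC fluorescence gave viability.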
# ATXN viability: cell viability loss in ATXN counter-screen | Potency, µM (series often up to 56.7 µM), actives largely listed as cytotoxic | hit rate 0.49% among 400,000 | S2 cells (HEK-293 line with an ATXN2-luciferase reporter) viability, CellTiter-Fluor protease fluorescence, 24 h; also: nearly all actives have a fitted effect of over 40% in size
# TGFb CAGA inh: confirmation of TGF-b signaling inhibitors in HepG2 reporter cells; shares compounds with TGFb SMAD3 inh; HepG2 CAGA-GFP TGF-b reporter, GFP fluorescence, 18 h; cells stimulated with TGF-beta, 500 pg/mL; Potency, µM (doses to about 46.1 µM), for the others: top-dose activity, negative = inhibition, hits mostly inhibitors; hit rate 63% among 1,600; AID 720534; also: % is scaled to controls: 0 for no effect and ±100 for the full control effect; nearly all actives have a fitted effect of over 65% in size
# HepG2 tox-2: counter-screen for TGF-b inhibitors: cytotoxicity in HepG2 cells; shares compounds with TGFb SMAD3 inh; HepG2 CAGA-GFP viability, ATP luminescence, 18 h; cells stimulated with TGF-beta, 500 pg/mL; Potency, µM (series often up to 46.1 µM), without a hit: at the highest dose activity, negative = cytotoxicity, actives largely listed as inhibitors; hit rate 27% among 1,600; also: % is scaled to controls: 0 for no effect and ±100 for the full control effect; nearly all actives have a fitted effect of over 70% in size
# TGFb CCL64 inh: TGF-b inhibition, CCL64 orthogonal assay | shares compounds with TGFb SMAD3 inh | CCL64 CAGA-GFP reporter, TGF-b stimulated, GFP fluorescence, 18 h | Potency, µM (highest dose often 46.1 µM), for the others: at the top dose activity, negative = inhibition, usual class: inhibitors | hit rate 41% among 1,600 | AID 720536; also: nearly all actives have a fitted effect of over 65% in size
# TGFb COP inh: blocks TGF-b signaling in HepG2 COP reporter. HepG2 COP-GFP TGF-b reporter, GFP fluorescence, 18 h; cells stimulated by added recombinant TGF-beta. hit rate 3% among 1,600. Potency, µM (highest dose often 46.1 µM), inactives show at the highest dose activity, negative = inhibition, hits mostly inhibitors. shares compounds with TGFb SMAD3 inh. AID 720537; also: nearly all actives have a fitted effect of over 70% in size
# Active calls of the source: *; i = inactive; ? = inconclusive; · = not tested or not shown. Calls follow the shape of the dose curve; as a rule, active = well fitted curve in the direction sought with a large enough effect; inconclusive = small, poorly fitted or top-dose-only effect, or another doubt; inactive = no such curve, though single readings can be large; an effect the other way counts as inactive or inconclusive. Potency is read from the fitted curve at half-maximal effect.
SMILES,HT1080-NT tox,TGFb SMAD3 inh,HT1080 IDH1KD tx,HepG2 tox-1,ATXN2 expr inh,ATXN viability,TGFb CAGA inh,HepG2 tox-2,TGFb CCL64 inh,TGFb COP inh
COc1ccccc1Nc1c2c(nc3ccc(NC(=O)c4ccc(N(C)C)cc4)cc13)CCCC2,·,?,·,-49.4%,·,·,·,·,·,·
O=C(NCC1(N2CCOCC2)CCCC1)c1cnn(-c2nccc(-c3cccs3)n2)c1C1CC1,·,·,·,·,·,i,·,·,·,·
CN(C)c1ccc(C2CNC(c3ccc(Cl)c([N+](=O)[O-])c3)c3[nH]c4ccccc4c32)cc1 (stereo unspecified),-7.5%,8.91µM*,-22.9%,-33.2%,·,?,?,-28.5%,20.6µM*,18.0%
Cc1ccc(-n2nc(-c3ccccc3)c3cnc4cc5c(cc4c32)OCO5)cc1C,·,5.5%,·,0.2%,5.1%,i,·,·,·,·
Cc1cc(Cl)n2c(nc3ccccc32)c1C#N,9.2µM*,1.78µM*,7.31µM*,-100.5%,?,·,1.16µM*,5.17µM*,1.46µM*,25.9µM*
CN(N=Nc1ccc([N+](=O)[O-])cc1)c1ccccc1,7.7%,-0.2%,0.3%,-11.0%,·,?,·,·,·,·
CCCNC(=O)c1ccc2c(=O)c(O)c(-c3ccc(Cl)c([N+](=O)[O-])c3)[nH]c2c1,-3.0%,7.08µM*,5.2%,-3.6%,0.0%,?,5.17µM*,?,6.51µM*,0.3%
COc1ccc(C(=O)Nc2ccc3oc(Cc4ccc(Cl)cc4)nc3c2)cc1OC,-12.4%,15.8µM*,-18.1%,-22.6%,?,?,?,-17.7%,13.2%,0.3%
COc1ccccc1/C=N/NC(=O)CSc1ccc2ccccc2n1,?,0.0%,?,-4.9%,62.9%,i,·,·,·,·
CC(C)(C)C(=O)/C(=C/c1ccncc1)n1cncn1,7.31µM*,4.47µM*,7.31µM*,14.1µM*,15.8µM*,·,18.4µM*,13µM*,5.8µM*,?
O=C(NCc1nnc2n1CCN(Cc1cc3c(cc1Cl)OCO3)CC2)c1cccc(F)c1,·,·,·,·,·,i,·,·,·,·
CCOc1ccccc1C(=O)Nc1ccc2nc3n(c(=O)c2c1)CCCCC3,8.1%,-9.2%,?,-20.3%,·,i,·,·,·,·
O=C(CCS(=O)(=O)c1ccccc1)Nc1nc2ccc(F)cc2s1,-14.6%,3.55µM*,-10.4%,-21.2%,-11.1%,i,1.16µM*,-27.3%,10.3µM*,31.5%
O=C(COc1cccc2ccccc12)Nc1ccc(Cl)cc1C(=O)O,-29.0%,11.2µM*,?,-17.3%,56.7%,i,16.4µM*,8.2µM*,?,54.7%
Fc1cccc(CCN2CCNC[C@@H]2c2ccccc2)c1,-11.2%,1.2%,-4.0%,-9.1%,-4.3%,i,·,·,·,·
CC(NC(=O)c1ccco1)c1nnc2n1CCN(Cc1ccc(Cl)cc1)CC2 (stereo unspecified),·,·,·,·,·,i,·,·,·,·
COc1ccc2c(c1)sc1nc(-c3ccccc3)cn12,2.59µM*,10µM*,4.61µM*,-69.1%,?,i,?,?,14.6µM*,-15.4%
O=C(CSc1nc(-c2ccc(Cl)cc2)cs1)Nc1cccc([N+](=O)[O-])c1,16.4µM*,10µM*,?,-31.3%,·,?,?,?,-4.5%,59.1%
Cc1cc[n+](CCC2CCCCC2)c2ccccc12,·,?,·,-30.8%,·,·,·,·,·,·
CC(C)C[C@@H](CN1CCCC1CN1C(=S)NC[C@@H]1Cc1ccc(O)cc1)N1C[C@H](Cc2ccccc2)N(CC2CCCCCC2)C1=S (stereo partly specified),-4.7%,15.8µM*,-13.2%,-6.8%,-28.1%,?,10.3µM*,?,2.06µM*,30.8%

# Assay outcomes (PubChem BioAssay)
